Targets with a hit are over-represented here; the source holds about 7,900 in all. About 0.6% of all pairs of compound and target were hits.
The targets below were run with c1cn2cc(-c3ccc4cn[nH]c4c3)nc(Nc3ccc(N4CCOCC4)cc3)c2n1 [entospletinib] (assay: log2 fold change, soluble protein after heating vs DMSO (PISA); higher = thermal stabilisation; K562 cells, 10 uM, 30 min; active = over 0.2 and 3.5 SD of the protein, either way, in both replicates (recomputed)).
Summary of the method: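 For each measurement, 10 μM compound was applied for 30 min to K562 cells at 2×10^6 cells/mL. Aliquots were heated for 3 min across 48°C-58°C, pooled, and extracted in PBS with 0.5% NP-40 at 4°C; the supernatant after 21,000xg for 90 min was soluble protein. This was quantified by TMTpro 16plex LC-MS/MS with channel sums equalised, and thermal stability was reported relative to control samples from duplicates, on a log2 fold-change scale.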

Chain of UniProt Q92692 (Q92692 whole entry, looked up): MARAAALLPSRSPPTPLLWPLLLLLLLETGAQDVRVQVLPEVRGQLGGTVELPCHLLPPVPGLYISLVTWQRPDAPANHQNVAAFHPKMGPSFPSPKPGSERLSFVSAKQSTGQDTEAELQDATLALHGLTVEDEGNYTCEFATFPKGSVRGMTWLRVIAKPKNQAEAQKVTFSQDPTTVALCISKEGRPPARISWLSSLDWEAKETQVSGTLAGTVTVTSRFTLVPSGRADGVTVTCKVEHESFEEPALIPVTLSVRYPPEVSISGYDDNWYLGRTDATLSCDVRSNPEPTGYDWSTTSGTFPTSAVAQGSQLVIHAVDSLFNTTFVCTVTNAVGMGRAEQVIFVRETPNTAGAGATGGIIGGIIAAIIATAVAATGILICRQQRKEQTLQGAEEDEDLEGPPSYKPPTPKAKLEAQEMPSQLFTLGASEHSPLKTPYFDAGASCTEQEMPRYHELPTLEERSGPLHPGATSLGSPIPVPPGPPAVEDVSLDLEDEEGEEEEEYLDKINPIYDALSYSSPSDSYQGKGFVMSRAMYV
Chain of UniProt O75607 (O75607 whole entry, looked up): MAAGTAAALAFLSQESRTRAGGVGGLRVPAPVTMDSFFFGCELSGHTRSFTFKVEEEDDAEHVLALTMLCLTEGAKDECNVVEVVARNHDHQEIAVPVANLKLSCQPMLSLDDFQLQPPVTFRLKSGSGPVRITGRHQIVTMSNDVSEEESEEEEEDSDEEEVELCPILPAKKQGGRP
Chain of UniProt O95747 (O95747 whole entry, looked up): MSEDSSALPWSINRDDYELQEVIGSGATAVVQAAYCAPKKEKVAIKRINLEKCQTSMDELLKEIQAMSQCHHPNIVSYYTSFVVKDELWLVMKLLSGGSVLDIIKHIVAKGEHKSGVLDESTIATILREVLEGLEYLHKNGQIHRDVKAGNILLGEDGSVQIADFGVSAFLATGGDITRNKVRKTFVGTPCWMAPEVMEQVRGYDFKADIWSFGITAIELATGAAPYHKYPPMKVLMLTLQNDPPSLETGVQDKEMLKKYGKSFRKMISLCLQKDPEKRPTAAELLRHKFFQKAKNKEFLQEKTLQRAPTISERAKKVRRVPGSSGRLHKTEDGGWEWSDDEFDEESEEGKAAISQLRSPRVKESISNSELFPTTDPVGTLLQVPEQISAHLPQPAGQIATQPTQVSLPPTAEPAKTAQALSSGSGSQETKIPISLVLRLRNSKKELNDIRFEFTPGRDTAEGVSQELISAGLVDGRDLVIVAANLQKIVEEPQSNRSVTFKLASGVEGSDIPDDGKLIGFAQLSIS
Chain of UniProt Q9H081 (Q9H081 whole entry, looked up): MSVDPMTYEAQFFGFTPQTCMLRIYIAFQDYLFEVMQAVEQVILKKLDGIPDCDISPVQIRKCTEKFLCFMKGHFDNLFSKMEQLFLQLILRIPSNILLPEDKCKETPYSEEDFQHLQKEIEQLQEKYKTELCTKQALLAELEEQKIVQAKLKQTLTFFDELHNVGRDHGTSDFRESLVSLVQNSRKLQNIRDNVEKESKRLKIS
Chain of UniProt Q9BW27 (Q9BW27 whole entry, looked up): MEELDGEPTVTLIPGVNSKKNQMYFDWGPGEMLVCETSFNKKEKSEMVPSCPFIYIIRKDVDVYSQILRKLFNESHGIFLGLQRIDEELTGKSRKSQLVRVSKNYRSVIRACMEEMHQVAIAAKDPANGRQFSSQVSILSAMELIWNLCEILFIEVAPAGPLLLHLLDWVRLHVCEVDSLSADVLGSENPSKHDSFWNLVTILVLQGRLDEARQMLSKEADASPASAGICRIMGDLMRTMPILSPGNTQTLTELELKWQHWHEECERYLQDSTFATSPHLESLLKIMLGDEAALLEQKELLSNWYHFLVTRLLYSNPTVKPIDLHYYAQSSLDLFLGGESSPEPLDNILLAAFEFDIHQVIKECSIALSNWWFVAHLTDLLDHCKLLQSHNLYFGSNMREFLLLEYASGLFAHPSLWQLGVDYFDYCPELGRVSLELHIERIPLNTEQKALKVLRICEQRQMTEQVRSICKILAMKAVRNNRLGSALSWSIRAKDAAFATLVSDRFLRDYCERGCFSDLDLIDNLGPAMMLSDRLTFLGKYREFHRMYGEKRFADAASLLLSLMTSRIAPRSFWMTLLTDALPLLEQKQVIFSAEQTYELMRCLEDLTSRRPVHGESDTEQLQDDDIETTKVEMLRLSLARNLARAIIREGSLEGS
Chain of UniProt Q9H4L5 (Q9H4L5 whole entry, looked up): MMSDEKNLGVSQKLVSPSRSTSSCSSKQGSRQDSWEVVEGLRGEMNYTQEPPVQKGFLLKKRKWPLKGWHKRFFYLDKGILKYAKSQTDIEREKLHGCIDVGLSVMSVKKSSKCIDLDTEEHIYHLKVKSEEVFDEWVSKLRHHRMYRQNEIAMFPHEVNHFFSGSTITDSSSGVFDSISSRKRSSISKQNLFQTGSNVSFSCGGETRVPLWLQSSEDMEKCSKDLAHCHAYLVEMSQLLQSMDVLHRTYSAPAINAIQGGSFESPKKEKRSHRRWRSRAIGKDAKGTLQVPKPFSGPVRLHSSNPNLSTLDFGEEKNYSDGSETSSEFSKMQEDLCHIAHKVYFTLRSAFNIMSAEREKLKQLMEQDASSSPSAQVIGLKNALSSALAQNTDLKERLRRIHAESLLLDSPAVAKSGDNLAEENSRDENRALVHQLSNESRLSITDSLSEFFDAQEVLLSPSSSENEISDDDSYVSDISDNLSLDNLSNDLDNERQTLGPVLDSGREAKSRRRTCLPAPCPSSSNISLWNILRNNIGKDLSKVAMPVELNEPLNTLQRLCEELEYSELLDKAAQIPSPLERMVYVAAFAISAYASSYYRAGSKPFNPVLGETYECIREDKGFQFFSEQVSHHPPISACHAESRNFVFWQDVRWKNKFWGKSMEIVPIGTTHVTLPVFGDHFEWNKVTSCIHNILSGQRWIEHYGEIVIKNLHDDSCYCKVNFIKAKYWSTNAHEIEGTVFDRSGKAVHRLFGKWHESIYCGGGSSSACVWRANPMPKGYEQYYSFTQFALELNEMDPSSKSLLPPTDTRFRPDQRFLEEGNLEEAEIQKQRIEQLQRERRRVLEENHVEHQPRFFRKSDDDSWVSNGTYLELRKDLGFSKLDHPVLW
Chain of UniProt Q330K2 (Q330K2 whole entry, looked up): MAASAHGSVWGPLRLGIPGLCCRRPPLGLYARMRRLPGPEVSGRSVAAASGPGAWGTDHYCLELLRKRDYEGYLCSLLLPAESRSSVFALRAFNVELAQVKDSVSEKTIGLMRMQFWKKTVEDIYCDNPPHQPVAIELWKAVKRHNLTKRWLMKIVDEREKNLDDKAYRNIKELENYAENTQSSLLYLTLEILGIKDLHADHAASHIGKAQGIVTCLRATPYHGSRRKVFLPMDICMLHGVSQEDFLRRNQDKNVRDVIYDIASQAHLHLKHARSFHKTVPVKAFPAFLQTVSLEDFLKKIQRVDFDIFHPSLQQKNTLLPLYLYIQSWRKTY
Chain of UniProt P46934 (P46934 whole entry, looked up): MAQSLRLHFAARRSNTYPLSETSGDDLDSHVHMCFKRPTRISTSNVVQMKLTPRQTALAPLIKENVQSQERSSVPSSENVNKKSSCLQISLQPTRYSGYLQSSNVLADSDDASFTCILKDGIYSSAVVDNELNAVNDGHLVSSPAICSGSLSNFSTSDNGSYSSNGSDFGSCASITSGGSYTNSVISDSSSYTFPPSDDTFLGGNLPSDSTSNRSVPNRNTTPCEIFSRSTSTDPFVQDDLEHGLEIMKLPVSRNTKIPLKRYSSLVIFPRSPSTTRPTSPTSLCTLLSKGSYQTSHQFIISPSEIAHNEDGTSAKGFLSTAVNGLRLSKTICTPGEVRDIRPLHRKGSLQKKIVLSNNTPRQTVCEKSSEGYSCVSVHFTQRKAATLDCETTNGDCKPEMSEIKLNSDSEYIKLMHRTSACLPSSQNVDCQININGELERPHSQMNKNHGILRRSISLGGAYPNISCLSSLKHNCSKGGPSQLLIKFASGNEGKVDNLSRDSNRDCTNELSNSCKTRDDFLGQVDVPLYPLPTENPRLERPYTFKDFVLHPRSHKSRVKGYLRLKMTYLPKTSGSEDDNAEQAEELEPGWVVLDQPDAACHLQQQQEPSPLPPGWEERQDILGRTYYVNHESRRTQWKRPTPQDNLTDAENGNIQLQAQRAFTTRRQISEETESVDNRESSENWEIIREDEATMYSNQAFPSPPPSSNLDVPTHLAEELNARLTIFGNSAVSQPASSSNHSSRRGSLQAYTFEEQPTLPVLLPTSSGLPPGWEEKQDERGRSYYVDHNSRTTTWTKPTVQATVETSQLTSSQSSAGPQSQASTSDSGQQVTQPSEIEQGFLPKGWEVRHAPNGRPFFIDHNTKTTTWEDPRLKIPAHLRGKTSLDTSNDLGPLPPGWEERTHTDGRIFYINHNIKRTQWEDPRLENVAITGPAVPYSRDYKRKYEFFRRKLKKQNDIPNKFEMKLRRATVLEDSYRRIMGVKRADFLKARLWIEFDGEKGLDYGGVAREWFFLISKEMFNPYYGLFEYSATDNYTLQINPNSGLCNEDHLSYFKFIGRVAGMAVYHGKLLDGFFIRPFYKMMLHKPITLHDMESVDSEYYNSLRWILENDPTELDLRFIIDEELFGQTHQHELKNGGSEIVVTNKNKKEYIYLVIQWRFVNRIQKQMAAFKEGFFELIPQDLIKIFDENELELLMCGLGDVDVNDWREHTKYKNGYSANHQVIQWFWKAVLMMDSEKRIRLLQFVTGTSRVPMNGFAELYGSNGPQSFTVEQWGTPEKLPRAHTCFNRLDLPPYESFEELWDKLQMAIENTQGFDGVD
Chain of UniProt Q15102 (Q15102 whole entry, looked up): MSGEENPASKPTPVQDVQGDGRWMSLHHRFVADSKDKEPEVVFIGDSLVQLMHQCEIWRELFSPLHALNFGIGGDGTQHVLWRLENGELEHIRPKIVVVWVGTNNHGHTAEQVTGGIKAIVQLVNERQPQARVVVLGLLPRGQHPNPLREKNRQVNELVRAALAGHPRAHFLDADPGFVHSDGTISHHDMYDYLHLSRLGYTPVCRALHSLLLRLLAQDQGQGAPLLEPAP

log2 fold change, inactive:
MRPS15 (UniProt P82914) 0.044, NDUFS4 (UniProt O43181) 0.069, MLX (UniProt Q9UH92) -0.17, PAFAH1B3 (UniProt Q15102) 0, MPHOSPH10 (UniProt O00566) 0.082, MRPS5 (UniProt P82675) 0.044, NSDHL (UniProt Q15738) -0.05, OPHN1 (UniProt O60890) -0.014, NEDD4 isoform 4 (UniProt P46934) -0.007, NPM3 (UniProt O75607) 0.008, NME1 isoform 2 (UniProt P15531) 0.031, MKNK1 (UniProt Q9BUB5) 0.01, MRPS26 (UniProt Q9BYN8) 0.078, NECTIN2 isoform 2 (UniProt Q92692) -0.003, NISCH (UniProt Q9Y2I1) 0.045, NUP85 (UniProt Q9BW27) 0.005, NAGPA (UniProt Q9UK23) -0.109, NFATC2 (UniProt Q13469) -0.012, MRPS10 (UniProt P82664) 0.054, MRPS6 (UniProt P82932) 0.046, OSBPL3 (UniProt Q9H4L5) 0.171, MIS12 (UniProt Q9H081) -0.003, NDUFAF6 (UniProt Q330K2) -0.121, NELFA (UniProt Q9H3P2) -0.005, NDUFB7 (UniProt P17568) -0.074, NMU (UniProt P48645) 0.078, NUMA1 (UniProt Q14980) 0.049, NMRAL1 (UniProt Q9HBL8) 0.135, NECTIN2 (UniProt Q92692) -0.016, OXSR1 (UniProt O95747) -0.058, NR2C2AP isoform 2 (UniProt Q86WQ0) 0.004, MITF (UniProt O75030) -0.085, NUCKS1 (UniProt Q9H1E3) -0.02, MON2 isoform 5 (UniProt Q7Z3U7) 0.014

Source: the supplement of paper PMC10849652
